PubChem BioAssay (NCI)
The panel holds about 79,000 compounds, 15% with a hit somewhere; the sample as a whole holds those more often. Calls of active or inactive are those of the source. Rule as the data show it: active = growth inhibition above about 70%; inactive = the rest.

Key:
[1] = NCI Yeast Anticancer Drug Screen. Data for the rad52 strain (AID 147);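 also: 0% = growth of vehicle-treated control cultures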; conditions: S. cerevisiae rad52 mutant growth inhibition, active compounds read high
Method in brief: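 DNA repair-defective yeast; compound exposure; growth scored against vehicle controls.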

[2] = NCI Yeast Anticancer Drug Screen. Data for the wt1 strain (AID 149);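 also: 0% = growth of vehicle-treated wt1 cultures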; conditions: S. cerevisiae wt1 strain (SPY 50644) growth inhibition, active compounds read high
Method in brief: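 The wt1 strain was treated with compounds, and growth was compared with vehicle-treated cultures to give inhibition.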

[3] = NCI Yeast Anticancer Drug Screen. Data for the rad50EPP+ strain (AID 151);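 also: 0% = growth of vehicle-treated control cultures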; conditions: S. cerevisiae rad50 mutant strain, active compounds read high
Method in brief: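 rad50EPP+ yeast treated with test compounds. Readout: growth vs vehicle control.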

[4] = NCI Yeast Anticancer Drug Screen. Data for the mgt1 strain (AID 153); conditions: S. cerevisiae mgt1 mutant growth inhibition, active compounds read high
Method in brief: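 Growth inhibition relative to vehicle controls was scored for the mgt1 yeast strain after compound exposure.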

[5] = NCI Yeast Anticancer Drug Screen. Data for the rad50 strain (AID 155);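 also: 0% = growth of vehicle-only cultures of the same strain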; conditions: S. cerevisiae rad50 strain growth inhibition, active compounds read high
Method in brief: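 Cells are treated with compound, grown, and their growth is then scored against vehicle-only cultures of the same repair-deficient yeast strain.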

[6] = NCI Yeast Anticancer Drug Screen. Data for the mec2-1 strain (AID 157); conditions: S. cerevisiae mec2-1 strain, active compounds read high
Method in brief: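 Growth inhibition is read against vehicle-treated controls after compound exposure of the mec2-1 yeast strain, which is defective in DNA damage repair or cell cycle control.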

[7] = NCI Yeast Anticancer Drug Screen. Data for the rad14 strain (AID 159);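 also: 0% = growth of vehicle-treated control cultures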; conditions: S. cerevisiae rad14 strain growth inhibition, active compounds read high
Method in brief: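 Readout: yeast growth inhibition, referenced to vehicle-only cultures. Strain bears a defined alteration in DNA damage repair.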

[8] = NCI Yeast Anticancer Drug Screen. Data for the sgs1 mgt1 strain (AID 161);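 also: 0% = growth of cultures given vehicle only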; conditions: S. cerevisiae sgs1 mgt1 strain, active compounds read high
Method in brief: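 Percent growth inhibition was derived by comparing compound-exposed mutant yeast with vehicle-exposed cultures. The strain carries alterations in DNA damage repair.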

[9] = NCI Yeast Anticancer Drug Screen. Data for the CLN2oe strain (AID 163);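 also: 0% = growth of vehicle-only control cultures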; conditions: S. cerevisiae CLN2oe strain, active compounds read high
Method in brief: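 Compound-treated yeast; growth vs vehicle ctrl = % inhibition. Genetically altered strain (cell-cycle control).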

[10] = NCI Yeast Anticancer Drug Screen. Data for the cln2 rad14 strain (AID 165);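 also: 0% = growth equal to vehicle treated cultures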; conditions: S. cerevisiae cln2 rad14 strain, active compounds read high
Method in brief: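 Growth inhibition, relative to vehicle-treated controls, is the read-out. The test organism is a yeast strain with defined genetic alterations, cln2 rad14.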

[11] = NCI Yeast Anticancer Drug Screen. Data for the bub3 strain (AID 167); conditions: S. cerevisiae bub3 mutant strain, active compounds read high
Method in brief: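 Part of a panel of yeast mutants defective in DNA damage repair or cell cycle regulation. Each strain is grown with compound, and inhibition is calculated relative to solvent-treated cultures.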

[12] = NCI Yeast Anticancer Drug Screen. Data for the wt2 strain (AID 169);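 also: 0% = growth of vehicle-treated yeast cultures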; conditions: S. cerevisiae wt2 strain growth inhibition, active compounds read high
Method in brief: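 Compound exposure of yeast; growth compared with vehicle controls; inhibition reported.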

[13] = NCI Yeast Anticancer Drug Screen. Data for the mlh1 strain (AID 171);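 also: 0% = growth of vehicle-treated control cultures of the same strain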; conditions: S. cerevisiae mlh1 strain growth inhibition, active compounds read high
Method in brief: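 Compounds are applied to a genetically altered yeast strain, and its growth is compared with that of vehicle-treated cultures to give percent inhibition.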

[14] = NCI Yeast Anticancer Drug Screen. Data for the sgs1 strain (AID 173);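 also: 0% = growth of vehicle-only control cultures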; conditions: S. cerevisiae sgs1 mutant, active compounds read high
Method in brief: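 Compounds applied to genetically altered yeast; growth compared with vehicle-treated cultures to give % inhibition.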

[15] = NCI Yeast Anticancer Drug Screen. Data for the mlh1 rad18 strain (AID 175); conditions: S. cerevisiae mlh1 rad18 strain growth inhibition, active compounds read high
Method in brief: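 Cells of a genetically altered yeast strain, deficient in DNA damage repair, were treated with compound. Their growth was then compared with that of vehicle-treated cultures to give inhibition.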

[16] = NCI Yeast Anticancer Drug Screen. Data for the rad18 strain (AID 177); conditions: S. cerevisiae rad18 mutant growth inhibition, active compounds read high
Method in brief: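 Compounds are applied to a repair-deficient yeast strain, and growth is compared with that of vehicle-treated cultures to give percent inhibition.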

[17] = at 5.0 µM (retest, dose inferred, filed as 0.5)
[18] = at 50.0 µM (retest, dose inferred, filed as 5.0)

Measured: growth inhibition

Cc1ccc(NC(=O)CCC(=O)C(C)C(=O)c2ccccc2)c(C)c1 (stereo not drawn)
active: [5]; [17] 91% | [5]; [18] 92%
inactive: [1]; at 1.2 µM 1% | [1]; at 3.7 µM 1% | [1]; at 11.0 µM 3% | [1]; at 33.0 µM 1% | [1]; at 100.0 µM -1% | [2]; at 1.2 µM -1% | [2]; at 3.7 µM -1% | [2]; at 11.0 µM -1% | [2]; at 33.0 µM -1% | [2]; at 100.0 µM -3% | [3]; at 1.2 µM -2% | [3]; at 3.7 µM 0% | [3]; at 11.0 µM 1% | [3]; at 33.0 µM 0% | [3]; at 100.0 µM 5% | [4]; at 1.2 µM 0% | [4]; at 3.7 µM 5% | [4]; at 11.0 µM 1% | [4]; at 33.0 µM 0% | [4]; at 100.0 µM -5% | [5]; at 1.2 µM 1% | [5]; at 3.7 µM -6% | [5]; at 11.0 µM 3% | [5]; at 33.0 µM 3% | [5]; at 50.0 µM -41.7% | [5]; at 100.0 µM -1% | [6]; at 1.2 µM -3% | [6]; at 3.7 µM -5% | [6]; [17] 12% | [6]; at 11.0 µM 1% | [6]; at 33.0 µM -2% | [6]; [18] 39% | [6]; at 50.0 µM -1.6% | [6]; at 100.0 µM -3% | [7]; at 1.2 µM 0% | [7]; at 3.7 µM 2% | [7]; at 11.0 µM 1% | [7]; at 33.0 µM 2% | [7]; at 100.0 µM 2% | [8]; [17] 5% | [8]; [18] 9% | [8]; at 50.0 µM 11.1% | [9]; at 1.2 µM -1% | [9]; at 3.7 µM 1% | [9]; at 11.0 µM 5% | [9]; at 33.0 µM 1% | [9]; at 100.0 µM 0% | [10]; [17] -3% | [10]; [18] 11% | [10]; at 50.0 µM -12.9% | [11]; at 1.2 µM -1% | [11]; at 3.7 µM -2% | [11]; [17] -15% | [11]; at 11.0 µM -2% | [11]; at 33.0 µM -5% | [11]; [18] -10% | [11]; at 50.0 µM 0.65% | [11]; at 100.0 µM -5% | [12]; at 1.2 µM -2% | [12]; at 3.7 µM -1% | [12]; at 11.0 µM -1% | [12]; at 33.0 µM -2% | [12]; at 100.0 µM -4% | [13]; at 1.2 µM -2% | [13]; at 3.7 µM -1% | [13]; at 11.0 µM -1% | [13]; at 33.0 µM -1% | [13]; at 100.0 µM 0% | [14]; at 1.2 µM 0% | [14]; at 3.7 µM -1% | [14]; at 11.0 µM -3% | [14]; at 33.0 µM -1% | [14]; at 100.0 µM -1% | [15]; [17] 6% | [15]; [18] 3% | [15]; at 50.0 µM 6.15% | [16]; at 1.2 µM -1% | [16]; at 3.7 µM -1% | [16]; at 11.0 µM -1% | [16]; at 33.0 µM -3% | [16]; at 100.0 µM -1%

CC(C)N(CCCNc1c2ccccc2nc2cccc([N+](=O)[O-])c12)C(C)C
active: [1]; at 3.7 µM 87% | [1]; at 11.0 µM 95% | [1]; at 33.0 µM 97% | [1]; at 100.0 µM 98% | [2]; at 33.0 µM 94% | [2]; at 100.0 µM 98% | [3]; at 3.7 µM 86% | [3]; at 11.0 µM 93% | [3]; at 33.0 µM 95% | [3]; at 100.0 µM 96% | [4]; at 33.0 µM 97% | [4]; at 100.0 µM 99% | [5]; at 3.7 µM 82% | [5]; [17] 86% | [5]; at 11.0 µM 92% | [5]; at 33.0 µM 94% | [5]; [18] 98% | [5]; at 50.0 µM 92.8% | [5]; at 100.0 µM 97% | [6]; at 3.7 µM 76% | [6]; [17] 88% | [6]; at 11.0 µM 97% | [6]; at 33.0 µM 98% | [6]; [18] 99% | [6]; at 50.0 µM 94.5% | [6]; at 100.0 µM 99% | [7]; at 1.2 µM 93% | [7]; at 3.7 µM 98% | [7]; at 11.0 µM 99% | [7]; at 33.0 µM 99% | [7]; at 100.0 µM 99% | [8]; [17] 91% | [8]; [18] 98% | [8]; at 50.0 µM 94.5% | [9]; at 33.0 µM 91% | [9]; at 100.0 µM 96% | [10]; [17] 97% | [10]; [18] 98% | [10]; at 50.0 µM 95.7% | [11]; at 33.0 µM 90% | [11]; [18] 97% | [11]; at 100.0 µM 98%
inactive: [1]; at 1.2 µM 51% | [2]; at 1.2 µM 0% | [2]; at 3.7 µM 5% | [2]; at 11.0 µM 43% | [3]; at 1.2 µM 52% | [4]; at 1.2 µM -1% | [4]; at 3.7 µM 8% | [4]; at 11.0 µM 67% | [5]; at 1.2 µM 42% | [6]; at 1.2 µM 12% | [9]; at 1.2 µM -9% | [9]; at 3.7 µM -12% | [9]; at 11.0 µM 51% | [11]; at 1.2 µM -20% | [11]; at 3.7 µM -18% | [11]; [17] -10% | [11]; at 11.0 µM 17% | [11]; at 50.0 µM 33.5%
